Measurements taken from PubChem BioAssay (NCATS).
Inconclusive results are not listed. Activity calls are given as the source filed them. The call rests on the fitted dose curve; in most records, active means well fitted cell-killing curve with a large enough effect; inconclusive means small, poorly fitted or top-dose-only effect, or effect the other way; inactive means flat fitted curve, though single readings scatter.

Key:
Test in all cases: Primary qHTS to identify gynecologic anti-cancer compounds using libraries of approved drugs and bioactive compounds (AID 1345084); further: nearly all actives have a fitted effect of over 55% in size
Details in all cases: Gynecologic cancer cell panel viability, ATPlite luminescence, 48 h; series mostly up to 57.5 µM
OV90 = test system: OV90
Outline: (§1)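 Cells, 1,000 per well, were allowed to settle for 16 h at 37 C before compound addition. Five concentrations were tested for 48 h, and viability was read by ATPlite luminescence after 15 min at room temperature.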

PA-1 = test system: PA-1
Outline: as §1

SKOV3 = test system: SKOV3
Outline: as §1

Tov-21-G = test system: Tov-21-G
Outline: as §1

Tov112D = test system: Tov112D
Outline: as §1
On the % scale 0 is the no-effect control and ±100 the full control effect.

CC1=C2C3OC(=O)C(C)C3(O)CCC2(C)CCC1 (stereo not given)
inactive: Potency (OV90) | Potency (PA-1) | Potency (SKOV3) | Potency (Tov-21-G) | Potency (Tov112D)

C[C@@]12CC3(S(=O)(=O)O)OC(O1)[C@]1(COC(=O)c4ccccc4)[C@H]3C[C@]21O[C@@H]1O[C@H](CO)[C@@H](O)[C@H](O)[C@H]1O
inactive: Potency (OV90) | Potency (PA-1) | Potency (SKOV3) | Potency (Tov-21-G) | Potency (Tov112D)

CC1=C[C@H]2[C@@H](CC1=O)[C@H](C)C[C@H](O)[C@H]2C(C)C
inactive: Potency (OV90) | Potency (PA-1) | Potency (SKOV3) | Potency (Tov-21-G) | Potency (Tov112D)

CC(CCO)CCC1C2(C)CCCC(C)(C)C2CC[C@@]1(C)O (stereo not given in full)
inactive: Potency (OV90) | Potency (PA-1) | Potency (SKOV3) | Potency (Tov-21-G) | Potency (Tov112D)

CC(=O)c1c(C)cccc1O[C@@H]1O[C@H](CO)[C@@H](O)[C@H](O)[C@H]1O
inactive: Potency (OV90) | Potency (PA-1) | Potency (SKOV3) | Potency (Tov-21-G) | Potency (Tov112D)

CC1(C)CC[C@]2(C(=O)O[C@@H]3O[C@H](CO)[C@@H](O)[C@H](O)[C@H]3O)CC[C@]3(C)C(=CCC4[C@@]5(C)C[C@H](O)[C@H](O[C@@H]6OC[C@@H](O)[C@H](O)[C@H]6O)[C@@](C)(CO)C5CC[C@]43C)C2C1 (stereo not given in full)
inactive: activity change, negative = cytotoxicity (OV90) 6.42% [at 11.6 µM] | activity change, negative = cytotoxicity (PA-1) 8.05% [at 11.6 µM] | activity change, negative = cytotoxicity (SKOV3) 21.5% [at 11.6 µM] | activity change, negative = cytotoxicity (Tov-21-G) -9.27% [at 11.6 µM] | activity change, negative = cytotoxicity (Tov112D) 3.56% [at 11.6 µM]

C/C=C1/[C@H](O[C@@H]2O[C@H](CO)[C@@H](O)[C@H](O)[C@H]2O)OC=C(C(=O)OC)[C@H]1CC(=O)OCCc1ccc(O)c(O)c1
inactive: Potency (OV90) | Potency (PA-1) | Potency (SKOV3) | Potency (Tov-21-G) | Potency (Tov112D)

COc1cc(/C=C/c2ccccc2)c(C(=O)O)c(O)c1CC=C(C)C
inactive: Potency (OV90) | Potency (PA-1) | Potency (SKOV3) | Potency (Tov-21-G) | Potency (Tov112D)

C=C1CC23CC(=O)C4C(CO)(CO)CCCC4(C)C2CCC1C3 (stereo not given)
inactive: Potency (OV90) | Potency (PA-1) | Potency (SKOV3) | Potency (Tov-21-G) | Potency (Tov112D)

CN1CCN(C(=O)c2cc3cc(Cl)ccc3[nH]2)CC1
inactive: Potency (OV90) | Potency (PA-1) | Potency (SKOV3) | Potency (Tov-21-G) | Potency (Tov112D)

C=C1C(=O)O[C@@H]2/C=C(\C)CC/C=C(\C(=O)O[C@@H]3O[C@H](CO)[C@@H](O)[C@H](O)[C@H]3O)CC[C@@H]12
inactive: Potency (OV90) | Potency (PA-1) | Potency (SKOV3) | Potency (Tov-21-G) | Potency (Tov112D)

CCN(CCN(C)C)C(=O)CNCc1cc(C(N)=O)ccn1
inactive: Potency (OV90) | Potency (PA-1) | Potency (SKOV3) | Potency (Tov-21-G) | Potency (Tov112D)

O=C(O)C[C@H]1CCC(=O)[C@@H]1C/C=C\CCO
inactive: Potency (OV90) | Potency (PA-1) | Potency (SKOV3) | Potency (Tov-21-G) | Potency (Tov112D)

CC1=CC(=O)C(=C(C)C)CC2C(C)(O)CCC12O (stereo not given)
inactive: Potency (OV90) | Potency (PA-1) | Potency (SKOV3) | Potency (Tov-21-G) | Potency (Tov112D)

COc1cc(O)cc(C)c1C(=O)O[C@H]1[C@@H](O)[C@@H](n2ccc(=O)[nH]c2=O)O[C@@H]1CO
inactive: Potency (OV90) | Potency (PA-1) | Potency (SKOV3) | Potency (Tov-21-G) | Potency (Tov112D)

CC(=O)O[C@H]1[C@H](OC(=O)C(C)C)[C@]2(C)OC3(CC[C@]2(C)[C@H]2CCC[C@]4(CO4)[C@]12C)COC(=O)C3 (stereo not given in full)
inactive: Potency (OV90) | Potency (PA-1) | Potency (SKOV3) | Potency (Tov-21-G) | Potency (Tov112D)

Cc1sc(C)c(C(=O)NC2(c3ccc(C(=O)O)cc3)CC2)c1Cc1ccc(C(F)(F)F)cc1
inactive: Potency (OV90) | Potency (PA-1) | Potency (SKOV3) | Potency (Tov-21-G) | Potency (Tov112D)

C=C1CC[C@@H]2[C@](C)(CO)[C@H](O[C@@H]3O[C@H](CO)[C@@H](O)[C@H](O)[C@H]3O)CC[C@@]2(C)[C@@H]1C/C=C1/C(=O)OC[C@H]1O
inactive: Potency (OV90) | Potency (PA-1) | Potency (SKOV3) | Potency (Tov-21-G) | Potency (Tov112D)

CC1(C)Oc2ncnc(N)c2N=C1c1ccc(C2CCC(CC(=O)O)CC2)cc1 (stereo not given)
inactive: Potency (OV90) | Potency (PA-1) | Potency (SKOV3) | Potency (Tov-21-G) | Potency (Tov112D)

CC1=C2C[C@@]3(C)[C@@H](CCC[C@@H]3C)C[C@@]2(O)OC1=O
inactive: Potency (OV90) | Potency (PA-1) | Potency (SKOV3) | Potency (Tov-21-G) | Potency (Tov112D)

C[C@]12CC[C@@H]3c4ccc(O)cc4CC[C@H]3[C@@H]1C[C@@H](O[C@@H]1O[C@H](C(=O)O)[C@@H](O)[C@H](O)[C@H]1O)[C@@H]2O
inactive: Potency (OV90) | Potency (PA-1) | Potency (SKOV3) | Potency (Tov-21-G) | Potency (Tov112D)

CC(NC(=O)c1ccccc1N)C(=O)O (stereo not given)
inactive: Potency (OV90) | Potency (PA-1) | Potency (SKOV3) | Potency (Tov-21-G) | Potency (Tov112D)

CCOC(=O)C(CCc1ccccc1)NC(C)C(=O)N1Cc2ccccc2CC1C(=O)O (stereo not given)
inactive: Potency (OV90) | Potency (PA-1) | Potency (SKOV3) | Potency (Tov-21-G) | Potency (Tov112D)
